From PubChem BioAssay
The source made the active and inactive calls.

How the values were obtained:
[1] = tested on: Plasmodium falciparum Sir2 (PF13_0152, Sir2A); experiment: Plasmodium falciparum Sir2A binding compounds – biochemical, small-molecule microarray, 635 nm fluorescence, primary screen (AID 1098); settings: fluorescence 635 nm, higher = more signal;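 note: score merges spot fluorescence intensity with its signal-to-noise ratio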
[2] = probe aDKK1 binding to arrayed compounds – biochemical, biotinylated probe, 635/667 nm fluorescence, primary screen (AID 1099); settings: small-molecule microarray, higher = more signal;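 note: score merges 667nm spot fluorescence with signal to noise across triplicate slides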
[3] = probe aCHRDL2 binding to arrayed compounds – biochemical, biotinylated probe, 635/667 nm fluorescence, primary screen (AID 1100); settings: small-molecule microarray, higher = more signal
[4] = change in splice reporter luminescence, either direction, cell-based, HEK293, spliceosome inhibition project, primary screen (AID 1101); settings: HEK293 splicing luciferase reporter, 24 h, higher = more signal, called active from +8 up or from −8 down;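 note: HEK293 cells carrying a splicing-competent luciferase reporter gene; test concentration not given here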
[5] = molecular target: Fibroblast growth factor 10 (Homo sapiens) (UniProt O15520); experiment: compounds binding fibroblast growth factor 10 – biochemical, small-molecule microarray, 635 nm fluorescence, primary screen (AID 1102); settings: FGF10 binding, fluorescence 635 nm, higher = more signal
Chain of Fibroblast growth factor 10 (Homo sapiens) (O15520 whole entry, looked up): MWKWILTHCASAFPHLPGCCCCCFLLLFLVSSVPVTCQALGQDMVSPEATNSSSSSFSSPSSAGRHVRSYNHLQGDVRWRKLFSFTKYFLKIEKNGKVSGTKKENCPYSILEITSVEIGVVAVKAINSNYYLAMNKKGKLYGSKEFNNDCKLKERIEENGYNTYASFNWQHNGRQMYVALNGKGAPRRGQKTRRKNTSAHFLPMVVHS

[6] = tested on: glycogen synthase kinase-3 (GSK3A per assay name; protocol says GSK3B); experiment: compounds binding glycogen synthase kinase-3 – biochemical, small-molecule microarray, 635 nm fluorescence, GSK3A, primary screen (AID 1103); settings: fluorescence 635 nm, higher = more signal; note: the record names both GSK3A and GSK3B
[7] = molecular target: Epidermal growth factor receptor (Homo sapiens) (UniProt P00533); experiment: compounds binding epidermal growth factor receptor – biochemical, small-molecule microarray, 635 nm fluorescence, primary screen (AID 1104); settings: EGFR binding, higher = more signal;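 note: score merges 667 nm emission intensity with spot signal to noise over triplicate slides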
Chain of Epidermal growth factor receptor (Homo sapiens) (P00533 whole entry, looked up): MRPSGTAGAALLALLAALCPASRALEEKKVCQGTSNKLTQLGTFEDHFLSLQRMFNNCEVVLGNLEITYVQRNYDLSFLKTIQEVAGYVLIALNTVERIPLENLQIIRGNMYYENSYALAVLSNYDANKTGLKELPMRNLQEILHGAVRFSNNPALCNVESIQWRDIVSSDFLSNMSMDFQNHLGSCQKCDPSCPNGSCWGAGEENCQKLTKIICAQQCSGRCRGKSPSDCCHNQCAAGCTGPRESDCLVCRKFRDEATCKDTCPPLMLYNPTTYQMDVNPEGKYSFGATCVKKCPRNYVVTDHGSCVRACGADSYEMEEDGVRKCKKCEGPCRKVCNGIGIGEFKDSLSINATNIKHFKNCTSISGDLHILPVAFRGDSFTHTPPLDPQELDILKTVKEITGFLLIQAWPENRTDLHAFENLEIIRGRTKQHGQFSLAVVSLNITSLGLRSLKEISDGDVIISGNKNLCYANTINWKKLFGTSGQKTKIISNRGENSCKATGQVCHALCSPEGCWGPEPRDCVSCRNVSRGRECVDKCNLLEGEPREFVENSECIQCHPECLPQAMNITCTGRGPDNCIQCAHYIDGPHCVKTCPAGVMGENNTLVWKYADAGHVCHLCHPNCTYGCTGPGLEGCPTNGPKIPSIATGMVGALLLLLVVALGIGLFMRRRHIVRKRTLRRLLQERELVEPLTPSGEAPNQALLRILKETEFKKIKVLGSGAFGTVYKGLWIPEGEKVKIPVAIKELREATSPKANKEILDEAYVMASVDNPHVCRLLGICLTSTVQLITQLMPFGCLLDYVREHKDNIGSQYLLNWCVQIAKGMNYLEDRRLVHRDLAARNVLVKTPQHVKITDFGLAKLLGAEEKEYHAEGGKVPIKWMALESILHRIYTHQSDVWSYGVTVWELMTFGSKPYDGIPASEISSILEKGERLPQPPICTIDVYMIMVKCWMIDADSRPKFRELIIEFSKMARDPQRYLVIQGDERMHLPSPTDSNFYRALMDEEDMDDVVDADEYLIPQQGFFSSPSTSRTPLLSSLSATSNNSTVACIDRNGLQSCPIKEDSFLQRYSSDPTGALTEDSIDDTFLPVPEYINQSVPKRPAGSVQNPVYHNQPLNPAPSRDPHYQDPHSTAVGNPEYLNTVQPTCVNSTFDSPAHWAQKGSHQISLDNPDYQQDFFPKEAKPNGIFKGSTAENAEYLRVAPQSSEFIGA

[8] = molecular target: Follistatin-related protein 3 (Homo sapiens) (UniProt O95633); experiment: compounds binding follistatin-related protein 3 – biochemical, small-molecule microarray, 635 nm fluorescence, primary screen (AID 1105); settings: FSTL3 binding, higher = more signal;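 note: score merges emission near 667 nm and signal to noise per printed spot across three slides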
Chain of Follistatin-related protein 3 (Homo sapiens) (O95633 whole entry, looked up): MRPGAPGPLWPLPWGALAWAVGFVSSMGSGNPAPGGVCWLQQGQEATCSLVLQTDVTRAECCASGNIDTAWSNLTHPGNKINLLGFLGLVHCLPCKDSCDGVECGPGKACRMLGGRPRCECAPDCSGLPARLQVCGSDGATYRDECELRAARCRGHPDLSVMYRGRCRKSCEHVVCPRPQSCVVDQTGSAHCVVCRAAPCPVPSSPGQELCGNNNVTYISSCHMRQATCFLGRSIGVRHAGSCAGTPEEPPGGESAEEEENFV

[9] = molecular target: Dickkopf-related protein 1 (Homo sapiens) (UniProt O94907); experiment: small molecules binding DKK1 protein – biochemical, small-molecule microarray, 635 nm fluorescence scan, primary screen (AID 1106); settings: higher = more signal;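 note: score merges emission near 667 nm with signal to noise over three replicate slides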
Chain of Dickkopf-related protein 1 (Homo sapiens) (O94907 whole entry, looked up): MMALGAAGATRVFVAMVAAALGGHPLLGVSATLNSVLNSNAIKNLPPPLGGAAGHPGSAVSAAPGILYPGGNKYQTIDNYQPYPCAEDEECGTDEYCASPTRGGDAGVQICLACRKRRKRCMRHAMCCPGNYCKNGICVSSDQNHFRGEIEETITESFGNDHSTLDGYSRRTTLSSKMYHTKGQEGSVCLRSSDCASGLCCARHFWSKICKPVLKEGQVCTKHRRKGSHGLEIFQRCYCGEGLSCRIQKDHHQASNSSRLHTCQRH

[10] = tested on: Inhibin beta A chain (activin A); experiment: small molecules binding activin A – biochemical, small-molecule microarray, 635 nm fluorescence scan, primary screen (AID 1107); settings: INHBA, higher = more signal;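 note: mouse activin A protein probed at 4.33 µg/mL on printed slides; score merges bound-protein fluorescence near 667 nm with spot signal-to-noise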
[11] = tested on: Human papillomavirus type 1a protein E7 (residues 44-93); experiment: small molecules binding HPV E7 44-93 – biochemical, small-molecule microarray, residues 44-93, 635 nm fluorescence, primary screen (AID 1108); settings: fluorescence 635 nm, higher = more signal;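 note: E7 fragment applied at 1 µg/mL in TBST for 1 h at 4 C; score combines spot fluorescence with its signal to noise ratio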
[12] = hepatitis C replication reporter changes, two-sided – Huh7 cells, luciferase reporter, HCV replication inhibitor project, primary screen (AID 1109); settings: Huh7 HCV replicon luciferase reporter, 48 h; higher = more signal;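 note: huh7 hepatoma cells harbouring a luciferase neomycin HCV replicon reporter; luciferase luminescence as measure of HCV replicon replication; test concentration not given here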
[13] = molecular target: Left-right determination factor 2 (Homo sapiens) (UniProt O00292); experiment: small molecules binding LEFTY2 protein – biochemical, small-molecule microarray, 635 nm fluorescence scan, primary screen (AID 1110); settings: higher = more signal
Chain of Left-right determination factor 2 (Homo sapiens) (O00292 whole entry, looked up): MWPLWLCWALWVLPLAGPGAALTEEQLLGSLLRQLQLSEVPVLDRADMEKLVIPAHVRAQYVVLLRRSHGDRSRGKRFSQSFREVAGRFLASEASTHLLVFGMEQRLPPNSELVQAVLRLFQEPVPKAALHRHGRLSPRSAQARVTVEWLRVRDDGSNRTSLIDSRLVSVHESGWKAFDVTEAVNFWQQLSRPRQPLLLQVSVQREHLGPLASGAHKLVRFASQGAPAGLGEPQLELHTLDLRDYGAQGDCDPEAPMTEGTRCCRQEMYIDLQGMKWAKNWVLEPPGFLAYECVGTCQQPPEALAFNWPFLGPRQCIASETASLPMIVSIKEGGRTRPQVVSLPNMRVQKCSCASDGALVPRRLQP

[14] = molecular target: Calmodulin-1 (Homo sapiens) (UniProt P0DP23); experiment: small molecules binding calmodulin-1 with EGTA – biochemical, small-molecule microarray, Cy5-labelled CALM1, profiling panel (AID 1111); settings: Cy5-CALM1 binding fluorescence, higher = more signal;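 note: labelled calmodulin applied in Tris saline Tween buffer holding calcium plus EGTA and DTT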
[15] = molecular target: Calmodulin-1 (Homo sapiens) (UniProt P0DP23); experiment: small molecules binding Ca-loaded calmodulin-1 – biochemical, small-molecule microarray, Cy5-labelled CALM1, plus calcium, artefact control for SMM control-protein annotation, profiling panel (AID 1112); settings: Cy5-CALM1 binding fluorescence, higher = more signal;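 note: score merges spot fluorescence with signal to noise from triplicate slides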
[16] = probe aWnt5a binding to arrayed compounds – biochemical, biotinylated probe, 635/667 nm fluorescence, primary screen (AID 1113); settings: small-molecule microarray, higher = more signal;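 note: score merges 667 nm fluorescence intensity with signal-to-noise per printed feature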
[17] = probe aShh binding to arrayed compounds – biochemical, biotinylated probe, 635/667 nm fluorescence, primary screen (AID 1114); settings: small-molecule microarray, higher = more signal;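 note: probe is biotin-labelled aShh protein from a stem cell growth factor screen; measures binding of labelled protein to compounds printed on the slide; score merges feature fluorescence at 667 nm with signal-to-noise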
[18] = probe aNog binding to arrayed compounds – biochemical, biotinylated probe, 635/667 nm fluorescence, primary screen (AID 1115); settings: small-molecule microarray, higher = more signal;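 note: probe is biotinylated aNog protein used at 0.15 µg/mL for 1 h at 4 C; z-score combines 667 nm fluorescence of each spot with its signal to noise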
[19] = molecular target: Torsin-1A-interacting protein 1 (Homo sapiens) (UniProt Q5JTV8); experiment: compound microarray binding of lysate hLAP1 – cell lysate, small-molecule microarray, COS7 lysate, 635/667 nm fluorescence, primary screen (AID 1116); settings: 635 nm fluorescence, higher = more signal
Chain of Torsin-1A-interacting protein 1 (Homo sapiens) (Q5JTV8 whole entry, looked up): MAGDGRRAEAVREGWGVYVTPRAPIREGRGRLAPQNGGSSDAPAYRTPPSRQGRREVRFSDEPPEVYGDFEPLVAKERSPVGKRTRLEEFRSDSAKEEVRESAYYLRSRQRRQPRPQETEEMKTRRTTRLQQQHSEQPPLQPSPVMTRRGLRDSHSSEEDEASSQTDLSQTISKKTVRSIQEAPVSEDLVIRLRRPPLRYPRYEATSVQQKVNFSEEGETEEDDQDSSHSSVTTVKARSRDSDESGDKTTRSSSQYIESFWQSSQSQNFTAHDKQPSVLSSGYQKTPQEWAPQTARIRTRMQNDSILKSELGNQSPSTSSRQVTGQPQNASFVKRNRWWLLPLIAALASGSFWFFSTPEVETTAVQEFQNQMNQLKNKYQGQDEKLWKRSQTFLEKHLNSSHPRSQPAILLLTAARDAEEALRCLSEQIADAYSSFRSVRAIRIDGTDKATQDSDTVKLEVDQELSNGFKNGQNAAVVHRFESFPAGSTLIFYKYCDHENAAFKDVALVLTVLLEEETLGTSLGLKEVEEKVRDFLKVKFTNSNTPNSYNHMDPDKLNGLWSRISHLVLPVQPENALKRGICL

[20] = molecular target: Alpha-bungarotoxin (Bungarus multicinctus) (UniProt P60615); experiment: compounds binding labelled alpha-BTX control protein – biochemical, small-molecule microarray, Alexa647 label, 635/667 nm fluorescence, artefact control for SMM control protein annotation, profiling panel (AID 1117); settings: alpha-BTX-A647 binding fluorescence, higher = more signal
Chain of Alpha-bungarotoxin (Bungarus multicinctus) (P60615 whole entry, looked up): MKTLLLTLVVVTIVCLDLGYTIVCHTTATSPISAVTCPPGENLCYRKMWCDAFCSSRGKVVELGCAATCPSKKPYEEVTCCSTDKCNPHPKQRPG

SMILES | composite z-score [1] | composite z-score [2] | composite z-score [3] | z-score [4] | composite z-score [5] | composite z-score [6] | composite z-score [7] | composite z-score [8] | composite z-score [9] | composite z-score [10] | composite z-score [11] | z-score [12] | composite z-score [13] | composite z-score [14] | composite z-score [15] | composite z-score [16] | composite z-score [17] | composite z-score [18] | composite z-score [19] | composite z-score [20]
CCOC(=O)C[C@H]1[C@H](OC(=O)Cc2ccc3c(c2)OCO3)[C@@H](NC(=O)c2ccc3ccccc3c2)c2cc(OCCCO)ccc2N1C(=O)Cc1ccc(OC)cc1 | 0.354 | 0.19 | 0.0248 | -1.83 (inactive) | 0.491 | 0.397 | 0.373 | 0.439 | 0.435 | 0.147 | 1.01 | -1.74 | 0.296 | 1.19 | 0.139 | -0.159 | -0.367 | -0.568 | 0.941 | 0.454
CO[C@@H]1COC(=O)CC=C[C@H](C)COC(=O)[C@H](Cc2ccccc2)NC(=O)CC=C[C@H]1C | 0.534 | -1.19 | -1.74 | -0.912 (inactive) | 0.472 | 0.622 | 1.03 | 1.25 | 2.22 | 1.36 | -0.416 | 1.06 | 1.31 | -1.59 | -2.38 | -0.288 | 0.0048 | -0.547 | -0.0955 | -1.36
Cc1ccc([C@@H]2CC=C(C(=O)O)[C@H](c3ccccc3)N2S(=O)(=O)c2ccc(C)cc2)cc1 | 1.44 | 0.52 | 1.23 | 0.0744 (inactive) | 1.24 | 0.78 | -0.755 | 0.0604 | -1.69 | -0.575 | 0.961 | 0.712 | -0.23 | 2.35 | 0.535 | 0.0599 | 0.374 | 1.05 | 1.9 | 1.79
C=CCC(OC(C)=O)[C@@H]1[C@@H](N(Cc2ccc(-c3cccc(C(F)(F)F)c3)o2)C(=O)Cc2ccc(F)cc2)c2cc(OCCCO)ccc2N1C(=O)c1ccc(-c2ccccc2)cc1 (stereo not given in full) | 0.18 | -0.0567 | 0.494 | -0.291 (inactive) | -0.204 | -0.847 | -0.736 | -0.198 | -0.0679 | 1.32 | -0.741 | -0.583 | -0.689 | -0.679 | 0.671 | -0.154 | 0.0899 | 0.172 | 0.14 | -0.227
COC(=O)[C@@]1(Cc2ccc(OC)cc2)[C@H]2c3cc(C(=O)N(C)C)n(Cc4ccc(C)c(F)c4F)c3C[C@H]2CN1C(=O)c1ccccc1 | 0.274 | 0.627 | 0.993 | -1.25 (inactive) | 0.0253 | -0.109 | -0.902 | 0.0502 | -1.11 | 0.781 | 0.723 | -1.35 | -0.841 | 1.52 | 1.21 | 0.148 | 0.575 | 1.09 | 0.232 | 0.644
O=C(NCc1ccccc1)[C@@]1(CCS(=O)(=O)c2ccccc2)COC(c2ccc(OCCCO)cc2)=N1 | 1.41 | 0.933 | 1.47 | -0.969 (inactive) | 0.748 | 1.08 | -0.166 | 0.23 | -0.594 | 0.807 | 0.623 | -1.71 | -0.0893 | 2.16 | 1.11 | 0.111 | 0.504 | 1.85 | 1.95 | 3.73
C#CCCCON=C1C[C@@H](O)[C@@H](O)[C@@H]2[C@@H]3C(=O)N(Cc4ccc5c(c4)OCO5)C(=O)[C@@H]3CC[C@H]12 | 0.419 | -0.254 | -0.463 | -0.16 (inactive) | 1.34 | 0.253 | 0.328 | 0.578 | 0.59 | -0.345 | 1.36 | -0.0463 | 0.774 | 0.601 | -0.783 | -0.0735 | 0.0796 | -0.326 | 1.34 | 0.24
Cc1ccc(N2C(=O)c3ccccc3[C@](C)(C(=O)NCC(C)C)[C@@H]2c2ccc(CO)cc2)nc1 | 1.78 | 0.504 | 0.481 | -0.237 (inactive) | -0.587 | -0.856 | -0.45 | -0.775 | -0.29 | 1 | -1.1 | 0.324 | -0.337 | -0.584 | -1.07 | -0.0405 | -0.0257 | -0.172 | -0.367 | -0.809
C=CCC(OC(C)=O)[C@@H]1[C@@H](N(Cc2cccc3ccccc23)C(=O)Cc2ccc(F)cc2)c2cc(OCCCO)ccc2N1C(=O)Cc1ccc2ccccc2c1 (stereo not given in full) | -0.182 | -0.0551 | 0.315 | -0.395 (inactive) | 0.2 | -0.236 | -0.285 | -0.0987 | -0.619 | 1.07 | -0.28 | 0.874 | -0.368 | -0.571 | 0.158 | -0.0179 | -0.326 | 0.0129 | -0.148 | 0.983
CCOC(=O)[C@H]1C/C=C/C[C@H](C(=O)OCC)C(=O)O[C@H]2[C@@H](OC)O[C@H](CO)[C@@H](OC(=O)Nc3ccc(Br)cc3)[C@@H]2OC1=O | 0.895 | -0.0855 | 0.68 | -3.54 (inactive) | 0.217 | 1.02 | 0.047 | 0.576 | 0.251 | 0.706 | 0.205 | -3.56 | 0.561 | 1.64 | 0.155 | -0.0704 | 0.0515 | 1.5 | 0.396 | 0.465
C=CCN1C(=O)[C@@]2(O[C@@H](CCn3cc([C@H](O)c4ccccc4)nn3)[C@H]([Si](C)(C)c3ccc(OC)cc3)[C@H]2C)c2cc(N3CCOC3=O)ccc21 | -0.412 | 0.16 | 0.338 | -2.62 (inactive) | 0.0752 | 0.472 | 0.135 | -0.0856 | 0.216 | 0.392 | -0.0922 | -3.71 | -0.125 | 0.0419 | 0.462 | -0.0754 | -0.2 | -0.0428 | 0.559 | -0.577
